Screens as filed in PubChem BioAssay.
ERa coact pot: ER-alpha (human) coactivator binding potentiation | AID 639 | hit rate 1.3% among 86,000 | P03372 | TR-FRET ERalpha-LBD/SRC-Cy5 coactivator binding, 2 h; 100 = basal binding, no effect | coactivator binding (% of control), % at 25.6 µM; in the data active = activity above about 200%;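 also: binding measured in presence of low estradiol as agonist stimulus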
Candida biofilm: kills Candida albicans biofilms. C. albicans biofilm + clotrimazole, Alamar Blue. inhibition, % at 6 µM. hit rate 0.14% among 85,000;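 active = inhibition above 20%; inactive = inhibition below 20%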;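 also: preformed 24 hr biofilms exposed to compound for 48 hr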
ERa coact inh: blocks coactivator binding to human estrogen receptor alpha; P03372; inhibition, % at 25.6 µM; TR-FRET ER-alpha LBD / SRC-1 peptide, estradiol-bound; hit rate 1.7% among 86,000; AID 629; in the data active = inhibition above about 50%
FAK inh: blocks human focal adhesion kinase activity; hit rate 0.84% among 97,000; Q05397; biochemical FAK kinase activity assay; AID 727; inhibition, %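 (tested at 7 µM)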; in the data active = inhibition above about 19%
Smad3 inh: blocks human Smad3 binding to FoxH1 peptide | P84022 | TR-FRET Smad3/Dy647-FoxH1 peptide binding, europium anti-His | inhibition, % at 25 µM | hit rate 0.29% among 88,000;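 active = compounds that reduce the energy-transfer binding signal between the protein and its labelled peptide by more than half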
Target sequence (P84022 whole entry, looked up): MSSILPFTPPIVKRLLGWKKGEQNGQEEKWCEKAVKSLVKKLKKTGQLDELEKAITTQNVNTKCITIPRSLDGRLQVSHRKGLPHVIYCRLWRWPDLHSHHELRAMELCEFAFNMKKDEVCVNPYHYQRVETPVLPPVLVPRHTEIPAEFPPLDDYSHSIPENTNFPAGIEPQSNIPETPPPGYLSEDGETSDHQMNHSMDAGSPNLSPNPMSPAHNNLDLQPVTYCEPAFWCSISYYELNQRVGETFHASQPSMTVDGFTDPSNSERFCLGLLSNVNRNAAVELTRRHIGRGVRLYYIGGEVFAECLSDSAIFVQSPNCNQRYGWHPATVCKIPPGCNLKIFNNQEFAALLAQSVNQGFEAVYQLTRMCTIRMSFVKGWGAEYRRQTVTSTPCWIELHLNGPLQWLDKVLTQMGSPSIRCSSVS
ERb SRC1 inh: blocks coactivator binding to human estrogen receptor beta; Q92731; inhibition, % at 25.6 µM; TR-FRET ER-beta LBD / SRC1-Cy5 peptide binding; receptor agonist-loaded with 1 µM estradiol; hit rate 1.3% among 86,000;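 active = compounds whose percent inhibition of the receptor-coactivator binding signal exceeds about 50% in the single-dose screen, limit read from the data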
Of the large screens only hits and unclear results are named; the others gave an inactive call; [ ] = dose if it differs, or a comment. Hits are enriched below; roughly 3.3% of the tested compounds scored in any of these assays.

CN1CCN(c2ccccc2NC(=O)c2cc(Br)ccc2Cl)CC1	ERa coact inh 82.3[fluorescence artefact?]
COc1ccccc1C(=O)O/N=C(/C)c1ccc(N2C(=O)C3CCCCC3C2=O)cc1 (centres undefined)	none (no result: ERa coact pot, Candida biofilm, ERa coact inh, Smad3 inh, ERb SRC1 inh)
O=c1cc(CN2CCN(c3ccccc3)CC2)c2cc(O)c(-c3ccccc3)cc2o1	ERa coact inh 79.0[fluorescence artefact?]
CC(=O)Nc1ccc(N2CCN(C(C)=O)CC2)cc1	ERb SRC1 inh 63.5
O=C1C2C3C=CC(C3)C2C(=O)N1CNc1ccc(O)cc1 (centres undefined)	ERa coact inh 61.0[fluorescence artefact?], ERb SRC1 inh 87.3[fluorescence artefact?] (no result: FAK inh)
c1cncc(CSc2ncnc3nc[nH]c23)c1	none (no result: ERa coact pot, Candida biofilm, ERa coact inh, FAK inh, ERb SRC1 inh)
Clc1cc(Cl)cc(Nc2ncn[nH]2)c1	none (no result: ERa coact pot, Candida biofilm, ERa coact inh, Smad3 inh, ERb SRC1 inh)
C=CCOC(=O)C1=C(C)NC(SCC(=O)Nc2ccc(C)c(Cl)c2)=C(C#N)C1c1ccco1 (centres undefined)	ERa coact inh 94.2[fluorescence artefact?]
C#Cc1ccc(C(=O)Nc2cc(C(N)=O)ccc2N2CCOCC2)cc1	ERa coact inh 68.9[fluorescence artefact?]
CCOc1ccccc1NC(=O)N1CCC(NC(=O)c2ccccc2C)CC1	none
O=C(C1=COCCO1)N1CCN(S(=O)(=O)c2cccc(Cl)c2Cl)CC1	ERb SRC1 inh 59.8[fluorescence artefact?]
Cc1cc(C)n(-c2nc3ccccc3c(=O)n2OCCOc2ccccc2)n1	ERb SRC1 inh 55.6[fluorescence artefact?]
Nc1nc(Nc2ccccc2Br)nc(C(F)(F)F)n1	none (no result: FAK inh)
Cc1nnc(NC(=O)CSc2nc3c(c(=O)n2CCc2ccccc2)SC(C)C3)s1 (centres undefined)	ERa coact inh 69 (no result: FAK inh)
CCCOCC1CC2(SC(=Nc3ccc(C)cc3)NC2=O)C(=O)O1 (centres undefined)	ERb SRC1 inh 69[fluorescence artefact?]
CC(C)(C)C1CCC2(CC1)CCN(CCCN1CCOCC1)CC2	none (no result: ERa coact pot, Candida biofilm, ERa coact inh, FAK inh, ERb SRC1 inh)
CC(=O)c1ccc(Nc2ncnc3c2oc2ccccc23)cc1	ERa coact pot 346[fluorescence artefact?]
Cc1ccc(C)c(NC(=S)NC(NC(=O)Cc2cccc3ccccc23)C(Cl)(Cl)Cl)c1 (centres undefined)	ERa coact inh 67.9[fluorescence artefact?], ERb SRC1 inh 68.6
Cc1cccc(C)c1OCCn1nc(C(=O)O)c2ccccc2c1=O	none
N#CC(C(=O)NCCc1ccccc1)c1nc2ccccc2nc1N1CCOCC1 (centres undefined)	ERa coact inh 75.5[fluorescence artefact?]
CCOC(=O)C1=C(c2ccccc2)NC(SCC(=O)NC2CCCCC2)=C(C#N)C1c1ccco1 (centres undefined)	ERa coact pot 364.2[fluorescence artefact?]
CCCNC(=O)c1c(NC(=O)C2COc3ccccc3O2)sc2c1CCCC2 (centres undefined)	none
Cc1cc(C(=O)CSc2nnc(-c3ccccc3)n2C)c(C)n1C	none
O=c1cc(CN2CCN(Cc3ccccc3)CC2)c2cc(Cl)ccc2o1	ERb SRC1 inh 60.0[fluorescence artefact?]
O=C(Nc1nnc(-c2ccc3c(c2)OCCO3)o1)c1ccc(Cc2ccccc2)cc1	ERa coact pot 351[fluorescence artefact?], ERb SRC1 inh 65[fluorescence artefact?]
COc1ccc(C(=O)Cn2nnc(-c3cccs3)n2)cc1	ERb SRC1 inh 78[fluorescence artefact?]
COC(=O)c1ccc(C(=O)OC)c(NC(=O)c2cc3ccccc3o2)c1	ERa coact pot 364.4[fluorescence artefact?]
O=C/C(=C\Nc1ccccn1)c1nc2ccccc2o1	none
O=C(Nc1ccc2snnc2c1)N1CCOCC1	none
O=C(CSc1nnc(-c2cccnc2)o1)c1cc2ccccc2oc1=O	ERa coact pot 221
N#Cc1cc2c(nc1SCC(N)=O)CCCCC2	none
Nc1nc(NC(=O)c2cccc(S(=O)(=O)N3CCCCCC3)c2)nc(-c2ccccc2)n1	none
CCN(c1ccccc1)S(=O)(=O)c1ccc2[nH]cc(C(=O)NCCOC)c(=O)c2c1	ERa coact inh 50.3
Cc1ccc(S(=O)(=O)N2CCN(C(=O)C3=COCCO3)CC2)cc1C	none
Cc1c2ccccc2c(CSC(=N)N)c2ccccc12	none (no result: ERa coact pot, Candida biofilm, ERa coact inh, FAK inh, ERb SRC1 inh)
Cc1cc(NC(=O)CSc2nc3c(c(=O)n2CCc2ccccc2)SC(C)C3)no1 (centres undefined)	ERa coact inh 79 (no result: FAK inh)
COc1ccc2cc(CN(CC3COCCO3)S(=O)(=O)c3ccc(Cl)cc3)c(=O)[nH]c2c1 (centres undefined)	ERa coact pot 234.2[fluorescence artefact?]
N[C@@H](Cc1ccccc1)C(=O)O	none (no result: ERa coact pot, Candida biofilm, ERa coact inh, FAK inh, ERb SRC1 inh)
O=C(CN(C(=O)c1cc2c(s1)CCC2)C1CCCC1)NCc1cccs1	none
CC1Cc2nc(SCC(=O)Nc3ccc4c(c3)OCO4)n(CCc3ccccc3)c(=O)c2S1 (centres undefined)	none (no result: FAK inh)
Cc1ccccc1CN1CCNC(=O)C1CC(=O)O (centres undefined)	Candida biofilm 28.3 (no result: FAK inh)
Cc1cc(-c2ccccc2C(=O)O)on1	none
c1ccc(-c2cn3c4c(sc3n2)CCCC4)cc1	none (no result: FAK inh)
CCOc1ccccc1NC(=O)N1CCC(NC(=O)c2cccc(C)c2)CC1	ERa coact inh 62.6[fluorescence artefact?], ERb SRC1 inh 64.5[fluorescence artefact?]
CC(CN1CCCCC1)OC(=O)C(C)(c1ccccc1)c1ccccc1 (centres undefined)	none
Cc1cc(NC(=O)CSc2nc3ccccc3c(=O)n2Cc2ccc(F)cc2)no1	ERa coact pot 232[fluorescence artefact?], ERb SRC1 inh 50[fluorescence artefact?]
Cc1nc(/C=[N+](\[O-])C(C)(C)/C=N/O)n(O)c1C	ERb SRC1 inh 56[fluorescence artefact?]
Nc1ncnc(Nc2ccccc2C(F)(F)F)n1	ERa coact pot 666.0[fluorescence artefact?]
COc1ccc(C2c3c(oc4ccccc4c3=O)C(=O)N2c2ccccn2)cc1OC (centres undefined)	none (no result: FAK inh)
CC(C)(/C=N/O)/[N+]([O-])=C/c1ccco1	none
O=C/C(=C\Nc1ccccn1)c1nc2cc(Cl)ccc2o1	ERa coact inh 66[fluorescence artefact?]
COc1ccc(C(CC(=O)O)NC(=O)COc2ccc(C)cc2)cc1OC (centres undefined)	none (no result: ERa coact pot, ERa coact inh, FAK inh, Smad3 inh, ERb SRC1 inh)
O=C1c2ccccc2C(=O)c2c1ccc(N1C(=O)c3ccccc3C1=O)c2-c1c(N2C(=O)c3ccccc3C2=O)ccc2c1C(=O)c1ccccc1C2=O	none (no result: ERa coact pot, Candida biofilm, ERa coact inh, FAK inh, ERb SRC1 inh)
CCCCC1C(=O)N(c2ccccc2)N(c2ccccc2)C1=O	ERa coact inh 92, ERb SRC1 inh 83[fluorescence artefact?] (no result: FAK inh)
COc1ccccc1NC(=O)C1=C(C)NC(SCC(=O)c2ccccc2)=C(C#N)C1c1ccco1 (centres undefined)	ERa coact pot 277.8[fluorescence artefact?]
C=C(C)CSc1nc2c(cc1C#N)CCC2	ERb SRC1 inh 99.2[fluorescence artefact?]
O=C(Nc1ccc2snnc2c1)N1CCN(c2ccccc2)CC1	ERa coact pot 627[fluorescence artefact?]
N#CC1=C(N)n2c(s/c(=C\c3ccco3)c2=O)=C(C#N)C1c1ccco1 (centres undefined)	ERa coact inh 75[fluorescence artefact?], ERb SRC1 inh 67[fluorescence artefact?]
CCOc1ccc(C(C)=O)cc1Cn1nc(C(=O)O)c2ccccc2c1=O	ERa coact pot 252
